# ADAM10 inh: human ADAM10 inhibitors, primary screen, biochemical, QFRET, HTS. Disintegrin and metalloproteinase domain-containing protein 10 (Homo sapiens), O14672. recombinant ADAM10, EDANS/DABCYL FRET peptide cleavage, 3 h. inhibition, % at 7 µM. actives 0.62% (n = 370,000). AID 720582, 2013;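 active = inhibition above a per-campaign cutoff equal to the mean of compounds falling between control-based bounds plus 3 SD, cut at about 20% in these data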;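 note: 0% = DMSO wells while the 100% control is not disclosed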
# Target sequence (O14672 214-748 limits assumed): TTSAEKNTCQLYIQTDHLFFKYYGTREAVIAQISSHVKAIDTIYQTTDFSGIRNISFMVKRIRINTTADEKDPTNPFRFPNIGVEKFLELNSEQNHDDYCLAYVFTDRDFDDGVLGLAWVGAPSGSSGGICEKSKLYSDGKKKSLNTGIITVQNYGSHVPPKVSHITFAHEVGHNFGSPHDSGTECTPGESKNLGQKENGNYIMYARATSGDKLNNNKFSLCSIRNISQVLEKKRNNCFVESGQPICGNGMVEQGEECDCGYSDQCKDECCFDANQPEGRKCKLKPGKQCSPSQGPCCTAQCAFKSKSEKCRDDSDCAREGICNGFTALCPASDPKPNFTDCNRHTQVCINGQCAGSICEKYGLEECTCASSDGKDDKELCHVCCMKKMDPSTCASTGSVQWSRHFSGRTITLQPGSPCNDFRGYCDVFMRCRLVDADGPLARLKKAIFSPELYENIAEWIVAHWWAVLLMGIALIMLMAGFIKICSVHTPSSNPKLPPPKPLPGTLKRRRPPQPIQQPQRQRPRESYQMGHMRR
# ADAM17 inh: ADAM17 inhibitors, primary screen, biochemical, QFRET; recombinant ADAM17, EDANS/DABCYL FRET peptide cleavage; inhibition, % at 6.95 µM; actives 0.83% (n = 370,000); AID 720648, 2013;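 active = inhibition above the mean of compounds lying between control limits plus 3 SD, set per campaign, cut at about 8.5% in these data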;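 note: 0% = DMSO-only wells as the low control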
# GC-A act: GC-A stimulated cGMP production enhancers – HEK293 GC-A cells, cGMP TR-FRET, EC30 ANP, primary screen; 0% at EC30 ANP, 100% saturating ANP; actives 0.14% (n = 370,000); activation, % at 10 µM; in the data active = activation above about 40%
# GC-B act: human GC-B receptor activators, primary screen, HEK293 GC-B cells, cGMP TR-FRET, EC30 CNP; Atrial natriuretic peptide receptor 2 (Homo sapiens), P20594; 0% at EC30 CNP, 100% saturating CNP; activation, % at 10 µM; actives 0.11% (n = 370,000); AID 1920062, 2024;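 active = activation at 10 µM reaching about 35% in either raw or pattern-adjusted values, limit read from the data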
# ADAM10 counter: ADAM10 inhibitors, counter-screen for ADAM17 exosite inhibitor project, biochemical, FRET, human ADAM10; recombinant ADAM10, EDANS/DABCYL FRET peptide cleavage, 3 h; shares compounds with ADAM17 inh; actives 47% (n = 2,900); inhibition, % at 6.95 µM;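 active = mean inhibition over the triplicate runs exceeds the activity threshold set in the earlier primary screen, cut at about 20% in these data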;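 note: 0% = DMSO wells and 100% = marimastat wells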
# ADAM17 confirm: ADAM17 inhibitors, hit retest, confirmation, biochemical, QFRET peptide cleavage; inhibition, % at 6.95 µM; shares compounds with ADAM17 inh; recombinant ADAM17, EDANS/DABCYL QFRET peptide cleavage; actives 65% (n = 2,900);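 active = mean inhibition across replicates above the hit cutoff set in the primary screen, cut at about 8.5% in these data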;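 note: 0% = DMSO wells and 100% = marimastat wells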
# * marks the source's active call; other numbers are inactive results; / = no result given. Rows were chosen to be rich in hits. Some 1.3% of all compounds tested hit in one or more screens of this group.
SMILES,ADAM10 inh,ADAM17 inh,GC-A act,GC-B act,ADAM10 counter,ADAM17 confirm
COC(=O)C1=C(C)N=C2SC(C)C(=O)N2C1c1cccs1 (centres undefined),11,9.6*,-6,6,1,4
COc1ccc(S(=O)(=O)Nc2ccc3ccccc3c2)cc1C,19,10*,-4,0,29*,18*
CC(=O)c1cccc(-c2ccnc3c2CC(C(=O)NCc2cccs2)O3)c1 (centres undefined),-14,-1,-1,8,/,/
COCC(C)n1c(C)cc(C(=O)CSc2nnc(Nc3ccccc3F)s2)c1C (centres undefined),15,15*,-16,-2,1,2
O=C(C(=O)N(Cc1ccccc1)Cc1ccccc1)c1c(-c2ccccc2)[nH]c2ccccc12,22*,11*,-2,6,42*,22*
Cc1ccc(S(=O)(=O)N(C)c2ccc(OCC(=O)Nc3nc4c(ccc5ccccc54)s3)cc2)cc1,1,3,-1,2,/,/
O=C(CSc1nnc(NC(=O)c2cccc(F)c2)s1)NCc1ccco1,7,8.6*,-2,-6,-7,-2
COc1ccc(C2c3ccc4ccccc4c3Oc3ncn(CCN4CCOCC4)c(=N)c32)cc1OC (centres undefined),11,8.6*,-6,-8,12,9.2*
N#Cc1ccc(C23CC4(C2)[C@H](CN(Cc2ccc(-c5ccccc5)cc2)[C@@H]4c2ccccc2)C3c2ccc(Cl)nc2)cc1 (some centres undefined),18,13*,-4,-8,-1,4
CCC(=O)NC(c1cccs1)c1cc([N+](=O)[O-])c2cccnc2c1O (centres undefined),15,3,-1,5,/,/
CC(NS(=O)(=O)c1ccc(Cl)cc1)C(=O)OCC(=O)Nc1ccc(N(C)C)cc1 (centres undefined),-10,2,-1,-3,/,/
CCOC(=O)C1=CCN(S(=O)(=O)c2ccccc2F)C1c1cccc(Br)c1 (centres undefined),13,9.2*,-11,-4,17,9.5*
CC1CCCCC12NC(=O)N(Cc1cc(=O)n3ccsc3n1)C2=O (centres undefined),-5,-12,5,0,/,/
O=S(=O)(NCCc1c[nH]c2ccccc12)c1ccc(F)cc1,-1,0,-1,-1,/,/
CCC(Sc1nc2ccsc2c(=O)n1Cc1ccc(C(=O)O)cc1)C(=O)Nc1ccc(Cl)cc1 (centres undefined),-1,-2,6,8,/,/
COc1ccc(/C=N/NC(=O)C(=O)/C=C2\NC3(CCCC3)Cc3ccccc32)cc1,10,11*,-5,3,9,8
C=CCNC(=S)NNC(=O)c1ccc(OCCC)cc1,1,6,8,0,/,/
ON=C(c1ccccc1)c1ccc2c3c(cccc13)CC2,2,12*,1,2,20*,9.0*
CS(=O)(=O)c1ccccc1-c1nc(-c2ccc(C(F)(F)F)cc2)no1,18,8.7*,2,-8,9,5
COc1cc(NC(=O)Nc2ccc3c(c2)OCO3)cc(OC)c1OC,1,-2,0,6,/,/
Nc1[nH]c(C(=O)c2ccccc2)c(-c2ccccc2Br)c1C(=O)NCCc1c[nH]c2ccccc12,4,4,-12,-13,/,/
CCNS(=O)(=O)c1ccc(CCC(=O)N2CCc3ccccc3C2)cc1,6,2,1,0,/,/
Cc1ccc(-n2c(SCC(=O)Nc3cccc4ccccc34)nnc2-c2cccs2)cc1,6,2,-2,0,/,/
CC(C)(N[C@@H](Cc1ccccc1)C(=O)NCCc1c[nH]c2ccccc12)C(=O)NC1CCCCC1,4,0,-4,-8,/,/
O=[N+]([O-])c1ccc(O)c(/C=N/n2cnnc2)c1,15,9.2*,-3,5,11,5
SMILES,ADAM10 inh,ADAM17 inh,GC-A act,GC-B act,ADAM10 counter,ADAM17 confirm
O=C(CSc1nc2ccccc2c(=O)n1-c1ccccc1Cl)Nc1cccc(S(=O)(=O)N2CCOCC2)c1,17,9.5*,7,3,18,13*
O=C(Nc1ccccc1N1CCCC1)c1ccc(Cl)cc1Cl,5,-2,-9,-3,/,/
Cn1c(N/N=C/c2cccs2)cc(=O)n(C)c1=O,-91,-31,1,-3,/,/
CCOc1cc(/C=N/NC(=O)c2ccc3c(c2)OCCO3)cc(Br)c1O,-6,23*,4,-6,-19,1
O=C(NCc1ccccc1Cl)C1CCCN(c2ncccn2)C1 (centres undefined),-23,-7,-3,9,/,/
Cc1ccc(S(=O)(=O)N2C[C@@H](C)[C@]3(C2)[C@H](O)[C@H](OC(=O)NCc2ccccc2F)C[C@H]2C(=O)N(c4ccccc4)C(=O)[C@H]23)cc1,14,9.2*,2,1,37*,20*
O=C(O)c1ccc(N/N=C/c2cn(Cc3ccc(F)cc3)c3ccccc23)cc1,-6,-5,-6,-12,/,/
COc1ccc(-c2c(C#N)c(SCc3c(C)noc3C)nc3c2C(=O)CC(C)(C)C3)cc1,6,-2,-3,-1,/,/
Cn1c(=O)c(Nc2ccc(O)cc2)c2c3c(cccc31)C(=O)c1ccccc1-2,17,9.2*,18,15,19,15*
CC(=O)NC(c1cccs1)c1cc([N+](=O)[O-])c2cccnc2c1O (centres undefined),15,11*,-1,9,36*,19*
CSc1ccc(C(O)c2ncc(-c3cccc(OCc4ccccc4)c3)[nH]2)cc1 (centres undefined),19,9.3*,-2,4,23*,11*
Cc1ccc(S(=O)(=O)N[C@H](C(=O)N2CCC(C(=O)N[C@H](C(=O)O)c3ccccc3)CC2)C(C)C)cc1,-5,5,2,5,/,/
NC(=O)CSc1nnc(COc2cccc3ccccc23)o1,-4,1,-1,-4,/,/
Cc1ccc(C(=O)CC2C(=O)N(c3ccccc3)C(=S)N2c2ccccc2)cc1 (centres undefined),16,9.3*,3,-1,44*,19*
COC(=O)C1=C(C)N(Cc2cccc(C(F)(F)F)c2)C(=NCc2ccc3c(c2)OCO3)NC1c1cccc(C(F)(F)F)c1 (centres undefined),0,-2,-18,-13,/,/

# Screening results (PubChem)
